Where “and” joins values, the source holds several entries; their conditions need not be identical. Equal entries are not always repeated. Calls of active or inactive are those of the source. Unless noted, no rule for the calls is given here.

As a reminder, the inhibition is the drop in the measured response relative to a control, in per cent.

A short description of experiment [1]: enhancers of glutamate uptake in motor neurons, MN-1 cell line (AID 1612).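 Also: tested at 1 µM final; 0% = mean of DMSO vehicle wells on each plate; positive means more glutamate uptake than control and negative means less.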 The conditions noted are these: MN-1 motor neuron cells, stronger effect = higher value.
Experiment [2] is described as follows: suppressors of polyglutamine aggregation in yeast, 75Q-TubH (AID 1616). The note with it: S. cerevisiae 75Q-TubH polyglutamine aggregation suppression; stronger effect = higher value.
A short description of experiment [3]: circadian clock period modulators, cell-based, LOPAC library, luminescence reporter (AID 2774).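 Also: values are relative to mean of DMSO wells on each plate.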 The note with it: circadian reporter cells, at 7 µM, actives lie on both sides.
Experiment [4] in a line: hESC survival regulators, cell-based (AID 493140).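 Also: cells exposed to compounds for four days before counting.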 The conditions noted are these: human embryonic stem cell survival screen; stronger effect = higher value.
The nature of experiment [5]: HepG2 cytotoxicity, primary screen, cytotoxicity control for P. falciparum antimalarial project, cell-based, ATP luminescence (AID 2303;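 active = inhibition above 50%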;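 also: 0% = DMSO wells and 100% = digitonin-killed cells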). The conditions noted are these: HepG2 viability, 24-48 h, at 10 µM, stronger effect = higher value.
Experiment [6] deals with L-lactate dehydrogenase (Plasmodium falciparum (isolate CDC / Honduras)) (UniProt Q27743). Description: PfLDH activity inhibition – cell lysate, 3D7 strain, counter-screen for P. falciparum growth inhibition project (AID 2304).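 Also: 0% = vehicle and 100% = reference inhibitor.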 The note with it: P. falciparum 3D7 crude extract, LDH APAD/NBT absorbance; at 2 µM; stronger effect = higher value. In general terms: Counterscreens check selectivity or assay interference.

Experiment [7] can be described thus: inhibition of 3D7 malaria parasite growth – strain 3D7 (AID 2306).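 Also: 0% = DMSO wells and 100% = chloroquine plus artemisinin control wells.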 The note with it: P. falciparum 3D7 erythrocytic growth, LDH absorbance, 72 h; at 2 µM; stronger effect = higher value.
Experiment [8] is described as follows: antimalarial activity against Dd2 strain (AID 2302;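 active = growth inhibition above 50% at the single 2 µM test dose, taken to imply half-maximal potency below 2 µM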;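 also: 0% = DMSO untreated growth and 100% = chloroquine plus artemisinin killed control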). The note with it: P. falciparum Dd2 in RBCs, LDH growth readout, 72 h; at 2 µM; stronger effect = higher value.

L-lactate dehydrogenase (Plasmodium falciparum (isolate CDC / Honduras)), sequence (Q27743 whole entry, looked up): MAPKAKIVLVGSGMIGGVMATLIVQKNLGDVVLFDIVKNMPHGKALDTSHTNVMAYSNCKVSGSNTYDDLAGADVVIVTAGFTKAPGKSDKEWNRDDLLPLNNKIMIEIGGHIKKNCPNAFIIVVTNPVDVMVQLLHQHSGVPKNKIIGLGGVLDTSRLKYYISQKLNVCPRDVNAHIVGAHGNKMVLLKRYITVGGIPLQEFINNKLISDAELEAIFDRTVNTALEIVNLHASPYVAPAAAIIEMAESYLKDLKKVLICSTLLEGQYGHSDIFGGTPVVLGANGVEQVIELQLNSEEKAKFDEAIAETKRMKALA

Turning to `COC(=O)[C@H]1[C@H]2C[C@@H]3c4[nH]c5cc(OC)ccc5c4CCN3C[C@H]2C[C@@H](OC(=O)c2cc(OC)c(OC)c(OC)c2)[C@@H]1OC`, the glutamate uptake change in experiment [1] was 4.63%. In experiment [2], this compound had an aggregation suppression score of 1.07. For the same compound, in experiment [3], the period change was 0.165 h (inactive). Further, the survival in experiment [4] is 6.17 (inactive).

In the case of `Cc1oncc1C(=O)Nc1ccc(C(F)(F)F)cc1`, the glutamate uptake change in experiment [1] is 8.42%. This compound also displayed an aggregation suppression score in experiment [2] of 0.133. Also, in experiment [3], the period change is 0.35 h (inactive). Moreover, the survival in experiment [4] is 6.08 (inactive).

Consider `C=Cc1c(C)c2cc3[nH]c(cc4nc(cc5nc(cc1[nH]2)C(C)=C5CCC(=O)O)C(CCC(=O)O)=C4C)c(C)c3C=C`, for which, in experiment [1], the glutamate uptake change amounted to 5.14%. In experiment [2], this compound gave an aggregation suppression score of 0.995. Also, the period change in experiment [3] was -0.02 h (inactive).

Consider `CN(Cc1cnc2nc(N)nc(N)c2n1)c1ccc(C(=O)N[C@@H](CCC(=O)O)C(=O)O)cc1`, for which the glutamate uptake change in experiment [1] turned out to be 10.9%. Moreover, the aggregation suppression score in experiment [2] is 0.131. For the same compound, the inhibition in experiment [5] was -2% (inactive); in experiment [6] it was 1% (inactive). Moreover, in experiment [7], the growth inhibition was 91% (active). The period change in experiment [3] is 0.835 h (inactive). In experiment [4], the survival was 39.6 (inactive).

As to `CC1CCC(NC(=O)N(CCCl)N=O)CC1` (configuration not stated), the glutamate uptake change in experiment [1] is -7.99%. The same compound displayed an aggregation suppression score in experiment [2] of 0.0109.

Take `CCOC(=O)C(C)(C)Oc1ccc(Cl)cc1`: in experiment [1], the glutamate uptake change is -11.1% and 6.19%. For the same compound, the aggregation suppression score in experiment [2] was 0.624 and 0.92. The period change in experiment [3] is -0.13 h (inactive). In addition, the survival in experiment [4] was 82.4 (inactive).

`CN1CCN2c3ccccc3Cc3ccccc3C2C1` (configuration not stated): the glutamate uptake change in experiment [1] amounted to 12.1%. In experiment [2], this compound returned an aggregation suppression score of 1.3. For the same compound, in experiment [3], the period change was 0.145 h (inactive). For the same compound, the survival in experiment [4] was 11.2 (inactive).

For the compound `CC(C)(C)CC(C)(C)c1ccc(O)c(Cc2ccc(Cl)cc2Cl)c1`, in experiment [1], the glutamate uptake change is -22.5%. In addition, the aggregation suppression score in experiment [2] is 0.498.

Regarding `CCCCCCc1ccc(O)cc1O`, in experiment [1], the glutamate uptake change was found to be 15.5%. The compound further gave an aggregation suppression score in experiment [2] of -0.0012.

For `CN1CCN(CCCN2c3ccccc3Sc3ccc(Cl)cc32)CC1`, in experiment [1], the glutamate uptake change was found to be 0%. In experiment [2], this compound showed an aggregation suppression score of 1.34. The period change in experiment [3] is 0.055 h (inactive). For the same compound, in experiment [4], the survival was 1.75 (inactive).

Consider `CCCCC(CC)CN=C(N)NC(N)=NCCCCCCN=C(N)NC(N)=NCC(CC)CCCC` (configuration not stated), for which the glutamate uptake change in experiment [1] is -50.4%. For the same compound, in experiment [2], the aggregation suppression score was -0.456. Moreover, in experiment [4], the survival was 0.25 (inactive).

With `CC(CN(C)C)CN1c2ccccc2CCc2ccccc21` (configuration not stated), the glutamate uptake change in experiment [1] amounted to 14.6%. The same compound gave an aggregation suppression score in experiment [2] of 1.32. Further, the period change in experiment [3] is -0.085 h (inactive). The survival in experiment [4] is 2.17 (inactive).

As to `Oc1c(I)cc(I)c2cccnc12`, the glutamate uptake change in experiment [1] was determined as 78.2%. In experiment [2], this compound showed an aggregation suppression score of 0.108.

`Clc1ccc(C(c2ccccc2Cl)C(Cl)Cl)cc1` (configuration not stated): the glutamate uptake change in experiment [1] is -9.79%. The compound further had an aggregation suppression score in experiment [2] of -1.87. Also, the period change in experiment [3] is -0.13 h (inactive).

With `CCC(=O)O[C@H]1[C@H](O[C@@H]2[C@@H](C)[C@H](O[C@H]3C[C@@](C)(OC)[C@@H](O)[C@H](C)O3)[C@@H](C)C(=O)O[C@H](CC)[C@@](C)(O)[C@H](O)[C@@H](C)C(=O)[C@H](C)C[C@@]2(C)O)O[C@H](C)C[C@@H]1N(C)C`, the glutamate uptake change in experiment [1] was -11.5%. This compound registered an aggregation suppression score in experiment [2] of -0.59.

Regarding `Clc1ccccc1C(c1ccccc1)(c1ccccc1)n1ccnc1`, the glutamate uptake change in experiment [1] was -22.9%. Besides, the aggregation suppression score in experiment [2] turned out to be 0.0931. The period change in experiment [3] was 0.01 h (inactive). In experiment [4], the survival was 29.8 (inactive).

Turning to `CCCC(C(=O)OCCN(CC)CC)(c1ccccc1)c1ccccc1`, the glutamate uptake change in experiment [1] came to 0.18%. The compound also registered an aggregation suppression score in experiment [2] of 1.25. Also, the period change in experiment [3] is -0.035 h (inactive). The survival in experiment [4] is 3.58 (inactive).

With `Fc1ccc(C(c2ccc(F)cc2)N2CCN(C/C=C/c3ccccc3)CC2)cc1`, the glutamate uptake change in experiment [1] was found to be 9.47%. This compound yielded an aggregation suppression score in experiment [2] of 1.1. Also, the period change in experiment [3] was -0.2 h (inactive). Besides, the survival in experiment [4] was 3.67 (inactive).

As for `CC(C)COCC(CN(Cc1ccccc1)c1ccccc1)N1CCCC1` (configuration not stated), the glutamate uptake change in experiment [1] is 12.6%. This compound also returned an aggregation suppression score in experiment [2] of 1.08. Further, the period change in experiment [3] was 0.04 h (inactive). Besides, in experiment [4], the survival was 5.92 (inactive).

As to `CCCCCCCC/C=C\CCCCCCCC(=O)NCc1ccc(O)c(OC)c1`, the growth inhibition was 93% (active) in experiment [8] and 96% (active) in experiment [7]. For the same compound, the inhibition in experiment [5] and in experiment [6] was -7% (inactive) each time.

Regarding `CCN(CC)Cc1cc(Nc2ccnc3cc(Cl)ccc23)ccc1O`, the growth inhibition was 99% (active) in experiment [8] and 102% (active) in experiment [7]. Moreover, the inhibition in experiment [5] is -2% (inactive); in experiment [6], 3% (inactive). Further, the survival in experiment [4] is 6.17 (inactive).

As to `CN1CCC(=C2c3ccccc3Sc3ccccc32)CC1`, in experiment [1], the glutamate uptake change was 7.96%. The compound further came in with an aggregation suppression score in experiment [2] of 1.3. Besides, the survival in experiment [4] is 12.3 (inactive).

Turning to `OCc1cc(C(O)CNCCCCCCOCCCCc2ccccc2)ccc1O` (configuration not stated), the period change in experiment [3] was -0.06 h (inactive).

Take `CC(Cc1cccc(C(F)(F)F)c1)NCCOC(=O)c1ccccc1` (configuration not stated): in experiment [1], the glutamate uptake change came to 15.6%. Moreover, the aggregation suppression score in experiment [2] stood at 1.08. In experiment [4], the survival is 2.5 (inactive).

As to `CCCCC1C(=O)N(c2ccccc2)N(c2ccc(O)cc2)C1=O` (configuration not stated), the glutamate uptake change in experiment [1] is 5.7%. In experiment [2], this compound yielded an aggregation suppression score of 0.77. For the same compound, the survival in experiment [4] was 4 (inactive).

Regarding `Brc1c(NC2=NCCN2)ccc2nccnc12`, in experiment [3], the period change is -0.1 h (inactive).

Consider `Nc1ccc(N=Nc2ccccc2)c(N)n1`, for which the glutamate uptake change in experiment [1] is -9.75%. The compound further gave an aggregation suppression score in experiment [2] of 1.49. Besides, the survival in experiment [4] was 4 (inactive).

In the case of `COc1ccc(C(=O)c2ccccc2)c(O)c1`, the glutamate uptake change in experiment [1] is 5.28%. In experiment [2], this compound came in with an aggregation suppression score of 0.225. Also, in experiment [4], the survival is 3.25 (inactive).

Regarding `Cc1cn[nH]c1`, in experiment [3], the period change was 0.23 h (inactive).

With `COc1cc2c(Nc3ccc(Br)cc3F)ncnc2cc1OCC1CCN(C)CC1`, the growth inhibition in experiment [8] was 16% (inactive); in experiment [7], 97% (active). The inhibition is 10% (inactive) in experiment [5] and 5% (inactive) in experiment [6].

For the origin of these results see PubChem BioAssay.
